DAT uptake mod = changed hDAT dopamine uptake under cocaine IC80, either direction, primary screen, cocaine antagonist project, cell-based, LLC-PK1 hDAT, [14C]-dopamine uptake, MLSMR | Sodium-dependent dopamine transporter (Homo sapiens), Q01959 | LLC-PK1 hDAT cells, [14C]-dopamine uptake with cocaine IC80; actives deviate in either direction | B-score at 10 µM | hit rate 1.3% among 110,000 | AID 449768, 2010;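 active means Z score or B-score, a plate-position-corrected score, falls beyond the plate's 99.7% confidence bounds, in either direction; inactive means both scores lie inside the 99.7% bounds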;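 further: scored against the spread of the other compound wells on the same plate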
Target sequence (Q01959 whole entry, looked up): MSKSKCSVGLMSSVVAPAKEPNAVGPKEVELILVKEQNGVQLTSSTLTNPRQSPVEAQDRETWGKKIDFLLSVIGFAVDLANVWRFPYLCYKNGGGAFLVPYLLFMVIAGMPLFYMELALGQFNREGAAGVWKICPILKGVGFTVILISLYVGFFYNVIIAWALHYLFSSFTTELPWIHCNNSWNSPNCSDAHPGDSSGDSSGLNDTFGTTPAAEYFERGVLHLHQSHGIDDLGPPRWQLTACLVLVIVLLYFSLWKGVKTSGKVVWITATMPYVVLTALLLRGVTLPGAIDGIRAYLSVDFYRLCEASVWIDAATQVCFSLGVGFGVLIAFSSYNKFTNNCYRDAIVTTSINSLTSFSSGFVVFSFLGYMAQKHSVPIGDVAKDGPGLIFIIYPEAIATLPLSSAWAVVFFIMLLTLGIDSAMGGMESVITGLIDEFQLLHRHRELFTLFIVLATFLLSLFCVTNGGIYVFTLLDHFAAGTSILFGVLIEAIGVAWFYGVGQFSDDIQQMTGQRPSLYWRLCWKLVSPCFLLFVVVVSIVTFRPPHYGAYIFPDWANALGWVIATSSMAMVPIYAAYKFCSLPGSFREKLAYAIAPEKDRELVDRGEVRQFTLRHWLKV
HCT116 PTEN-null = growth suppression of PTEN-null HCT116, primary screen, cell-based, CellTiter-Glo | hit rate 1.2% among 140,000 | AID 827, 2007 | viability, % at 10 µM | HCT116 PTEN-null viability, 60 h; active compounds read low;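 active means viability at or below a set limit, 4 SD under the median of all tested compounds, cut at about 3.7% in these data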;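 further: PTEN knockout HCT116 line with beta catenin targeted HCT116 as companion control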
WT yeast gro inh = growth inhibition of WT strain, primary screen, mitochondrial fusion inhibitor project, WT and mutant strains, chemical genetic | mitochondrial fusion phenotypic screen | inhibition, % at 10 µM | hit rate 2.1% among 190,000; in the data active means inhibition above about 58%; tested in S. cerevisiae
bCat KO growth = primary screen for growth suppressors in beta-catenin knockout HCT116 cells (colon tumor, human); HCT116 beta-catenin knockout viability, CellTiter-Glo, 60 h; active compounds read low; viability, % at 10 µM; hit rate 1.5% among 140,000; AID 818, 2007;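 active means viability at or under a set limit, the compound median less 4 SD, cut at about 6% in these data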;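 further: 0% = Hyamine 1622 control at 20 µM and 100% = untreated cell control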
Active calls of the source: *; . = no result given. Rows were chosen to be rich in hits. Some 3.6% of all compounds tested hit in one or more screens of this group.

SMILES	DAT uptake mod	HCT116 PTEN-null	WT yeast gro inh	bCat KO growth
O=C(Cc1cccs1)N1CCCC(c2nc3c(nnn3Cc3cccc(Cl)c3)c(=O)[nH]2)C1 (centres undefined)	2.3*	71	-6	76
O=c1c2ccccc2n(Cc2cccc(F)c2)c(=O)n1C1CCCC1	0.12	84	76*	76
CCOC(=O)CSC1=C(C#N)C(c2ccc(C)cc2)C(C(=O)OC)C(=O)N1 (centres undefined)	-0.48	112	16	102
COc1ccccc1NC(=S)NCCc1ccc(F)cc1	.	.	8	.
Nc1c(Cl)cnc(C(Cl)(Cl)Cl)c1Cl	.	.	35	.
Cc1ccc(Cn2c(=N)c(C(=O)NCc3ccco3)cc3c(=O)n4ccccc4nc32)cc1	.	53	16	59
Cc1nn(-c2ccccc2)c(Cl)c1CN(C(=O)CCl)c1cccc2ccccc12	.	1.4*	47	1.8*
O=C(N/N=C/c1cc([N+](=O)[O-])ccc1O)c1cc(-c2ccccc2)nc2ccccc12	.	10	5	15
O=[N+]([O-])c1cccc(C(=Nc2cccc(Cl)c2)NO)c1	1.2	74	-5	85
COc1ccc(C(=O)/C=C/c2ccccc2)c(OC)c1	-0.76	.	5	.
CCOc1ccc(CN2CCN(CC(O)Cn3c4ccccc4c4ccccc43)CC2)cc1 (centres undefined)	.	1.6*	85	1.5*
CCc1ccc(NC(=O)COC(=O)/C=C/c2c(C)nn(C3CCS(=O)(=O)C3)c2Cl)cc1 (centres undefined)	.	.	-3	.
Cc1ccc(C(=O)Nc2ccc(S(=O)(=O)N3CCOCC3)cc2)cc1	.	.	2	.
COc1ccc(/C=C2\CCc3ccccc3C2=O)cc1Cn1nc(C)cc1C	4.9*	12	80*	17
COCCN(Cc1nc(C2(c3ccc(C)cc3)CCCC2)no1)C(C)C	.	.	16	.
O=S1(=O)Nc2c(ccc3cccnc23)-c2ccccc21	-0.3	2.3*	31	4.7*
Cn1c(O)c(/C=N/Nc2ccccc2)c(=O)n(C)c1=O	.	.	67*	.
Cc1cccc(NC(=O)CCOc2ccccc2)c1	-1.9*	100	3	99
COc1ccc(CNCc2cc3c(C(C)(C)C)nn(-c4ccccc4)c3[nH]c2=O)cc1	0.76	0.6*	47	0.5*
ONC(=Nc1ccc(Cl)cc1)c1ccccc1	-9.7*	78	12	79
CS(=O)(=O)c1ccc(C(=O)OCc2nnc(-c3ccc(Cl)cc3)o2)cc1[N+](=O)[O-]	.	.	20	.
O=S(=O)(Nc1nc2ccccc2nc1NCc1ccco1)c1ccc(Cl)cc1	-0.34	76	58*	76
CC1=CCC(/C=N\Nc2nnc3c(n2)[nH]c2ccccc23)CC1 (centres undefined)	.	96	0	88
FC(F)Sc1ccc(NC(=S)NC(c2ccccc2)c2ccccc2)cc1	.	.	85*	.
COc1ccc(-c2nc(CN(CC3CCC(=O)N3)C(C)C)c(C)o2)c(C)c1C (centres undefined)	.	.	23	.
SMILES	DAT uptake mod	HCT116 PTEN-null	WT yeast gro inh	bCat KO growth
Cc1cccc(Nc2nnc(SCC(=O)NC(=O)Nc3ccc4c(c3)OCCO4)s2)c1	.	0.8*	-4	0.6*
O=[N+]([O-])c1cccc(-c2csc(N/N=C/c3cccc(O)c3)n2)c1	.	.	84*	.
CC(=O)Nc1ccccc1OCC(=O)NC(C)c1ccccc1 (centres undefined)	.	89	-5	80
CCOc1ccc(N2C(=O)CC(N3CCC(NC(=O)Nc4ccccc4)CC3)C2=O)cc1 (centres undefined)	-2*	86	0	85
COc1ccccc1-n1cnnc1SCc1csc(-c2ccccc2)n1	2.4	94	3	105
O=C(CNc1cccc2ccccc12)N/N=C/C(Br)=C/c1ccccc1	-0.43	1.2*	72*	2.7*
COc1ccc(S(=O)(=O)Nc2ccc(O)c3ccccc23)cc1	0.3	2.3*	52	1.5*
CNC(=S)N1N=C(c2ccc(C)cc2)CC1c1ccc(Br)cc1 (centres undefined)	1.1	54	58*	41
CCC(CC)C(=O)NCc1cccnc1	.	.	0	.
COC(=O)CNC(=O)Cn1nc(C)c([N+](=O)[O-])c1C	.	.	-14	.
CC(Oc1ccccc1)C(=O)Nc1cccc(-c2nc3ccccc3[nH]2)c1 (centres undefined)	-0.019	79	31	81
C=CCc1cccc(/C=N/NC(=O)CCCNc2ccc(C)cc2)c1O	.	52	23	57
CCNC(=S)N/N=C/c1cc(C)n(-c2ccc(Cl)cc2)c1C	.	.	73*	.
CCn1c(SCC(=O)OC(C)C)nnc1-c1ccccc1OC	.	.	8	.
O=S(=O)(NCC(Nc1ccc(Cl)cc1)c1ccccc1)c1ccccc1 (centres undefined)	.	71	83*	78
O=C(CSc1nnc(-c2ccccc2Cl)o1)Oc1ccc(Br)cc1	0.019	0.7*	-9	0.9*
Cc1nc(C(Cl)(Cl)Cl)nc2[nH]ccc(=O)c12	.	.	-16	.
COc1ccc(Oc2c(Cl)cnn(-c3ccc(F)cc3)c2=O)cc1	-0.066	93	5	95
CCN1C(=O)N(CC)C2C1N(CO)C(=O)N2CO (centres undefined)	.	.	0	.
CNC(=S)N1N=C(c2ccc(C)cc2)CC1c1ccc(Cl)cc1 (centres undefined)	-0.071	50	-6	42
Cc1cc(N/N=C2\CC(C)CC(C)(C)C2)nc2ccccc12 (centres undefined)	.	.	76*	.
Cc1ccc(CNC(=O)CNS(=O)(=O)c2ccc3nc(C)sc3c2)cc1	.	.	8	.
CSc1nc(N2CCN(c3ccccc3Cl)CC2)c2ccccc2n1	.	.	63*	.
NS(=O)(=O)c1ccc(CCNC(=O)c2cccc([N+](=O)[O-])c2)cc1	.	.	-4	.
CCOC(=O)N1CCC(NC(=O)c2cc(-c3ccc(F)cc3)[nH]c2C)CC1	.	89	67*	90
SMILES	DAT uptake mod	HCT116 PTEN-null	WT yeast gro inh	bCat KO growth
Cc1ccc(OC(=O)CCN2C(=O)c3ccccc3C2=O)cc1C	.	.	-4	.
COc1ccc(OC)c(C(=O)/C=C/c2ccccc2C(F)(F)F)c1	.	5	5	4.2*
COc1ccc(S(=O)CC(=O)Nc2ccc(Cl)cc2Cl)cc1 (centres undefined)	.	.	4	.
COc1cc(SC)ccc1C(=O)NCCOc1c(C)cc(C)cc1C	-0.16	103	27	93
CNC(=O)C1C(=S)NC(N)=C(C#N)C1c1ccccc1 (centres undefined)	-0.24	1.0*	11	0.5*
Oc1ccc(/C=N/Nc2nccnc2Cl)c(O)c1	-1.6	6	1	4.5*
Cc1ccc(S(=O)(=O)c2nc(Nc3ccccc3)sc2Cl)cc1	.	36	79*	29
CC(C)NC(=S)N1CCn2c(nc3ccccc32)C1	.	99	0	96
NC(=O)c1nn(CC(=O)Nc2ccc3c(c2)OCO3)cc1[N+](=O)[O-]	.	.	-3	.
FC(F)(F)c1cccc(NC(=S)NCc2ccc(Cl)cc2)c1	.	.	75*	.

Assay outcomes (PubChem BioAssay)
